Source: PubChem
D1 antagonist – antagonists of human D1 dopamine receptor | activity change, negative = inhibition, % at 10 µM | P21728 | 3.2% of 360,000 active | HEK293 TREx D1 cells, calcium flux, dopamine EC80; active compounds read low | AID 504652; in the data active = activity change below about -30%; also: % is scaled to controls: 0 for no effect and ±100 for the full control effect
Target sequence (P21728 whole entry, looked up): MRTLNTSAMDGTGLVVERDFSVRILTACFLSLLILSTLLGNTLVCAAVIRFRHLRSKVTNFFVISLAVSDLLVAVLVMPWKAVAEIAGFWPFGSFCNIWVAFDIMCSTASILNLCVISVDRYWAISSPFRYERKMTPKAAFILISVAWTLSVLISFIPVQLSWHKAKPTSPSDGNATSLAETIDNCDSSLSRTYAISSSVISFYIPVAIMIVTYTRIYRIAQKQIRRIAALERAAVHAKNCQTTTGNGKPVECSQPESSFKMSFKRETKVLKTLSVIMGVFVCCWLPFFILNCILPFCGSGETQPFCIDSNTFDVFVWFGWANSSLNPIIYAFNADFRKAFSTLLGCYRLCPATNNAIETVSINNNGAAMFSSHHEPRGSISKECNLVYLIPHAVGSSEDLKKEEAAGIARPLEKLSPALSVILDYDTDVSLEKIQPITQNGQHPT
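After overnight tetracycline induction at 30 C, force-coupled D1 HEK293 cells took up a no-wash calcium dye at room temperature. Compounds were added and monitored 180 s, and the response to EC80 dopamine was then recorded.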
TRHR PAM – allosteric enhancers of human TRH receptor; P34981; TRHR cells, fluo-8 calcium fluorescence, EC20 TRH enhancement; enhancement, % at 2 µM; 0.66% of 360,000 active; AID 493056; in the data active = enhancement above about 30%; also: 0% is about no effect
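Enhancer read-out: after compound pinning and an initial kinetic agonist-mode read, an EC20 of TRH (10 nM final) was injected and fluo-8 calcium signal (Ex 480/Em 530) followed at 1 s/cycle for 100 cycles in TRHR-expressing cells.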
D1 agonist – human D1 receptor agonism; P21728; HEK293 T-REx D1 cells, calcium flux, agonist mode; activation, % at 2 µM; 1% of 360,000 active; also: 0% is about no effect
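Tetracycline-induced HEK293 TREx D1 cells, force-coupled to calcium signalling, were dye-loaded with a no-wash calcium kit. Compound was pin-added after a 10 s baseline. Fluorescence was read kinetically at 1 cycle/s for 180 s, with calcium rises flagged as agonism.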
D1 PAM – human D1 dopamine receptor positive modulation. AID 504651. HEK293 TREx D1 cells, calcium flux, dopamine EC20 potentiation. potentiation, % at 10 µM. 0.036% of 360,000 active; in the data active = potentiation above about 30%; also: 0% is about no effect
TRHR ag – TRH receptor (human) agonism | AID 493084 | TRHR cells, calcium flux fluo-8, FDSS agonist mode | 0.18% of 360,000 active | P34981 | activation, % at 2 µM; also: 0% is about no effect
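TRHR-expressing cells loaded with fluo-8 calcium dye; 23 nL library compound pin-transferred, kinetic FDSS fluorescence (Ex 480/Em 530) recorded about 180 s for agonist-induced calcium release, before a 10 nM TRH EC20 addition for potentiator mode.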
Active calls of the source: *; / = no result shown; ! = a repeat was not active. Most compounds without a hit are left out; they make up all but 4.7% or so of the library. Rule as the data show it, unless noted: active = activation above about 30%; inactive = the rest.

SMILES | D1 antagonist | TRHR PAM | D1 agonist | D1 PAM | TRHR ag
CCN1CCN(c2ccc(NC(=O)Cc3ccccc3)cc2)CC1 | -61.9* | 1.4 | 3.3 | -6.5 | 0.7
O=C(c1ccc2c(c1)CCN2S(=O)(=O)c1ccc(Cl)cc1)N1CCN(c2ccccc2F)CC1 | 2.1 | -1.8 | 2.4 | 3.6 | 0.0
C/C(=N\NC(=O)C(O)c1ccccc1)c1ccc(Cl)s1 (configuration not stated) | 4.9 | 1.9 | 3.4 | -1.3 | -0.4
Cc1ccc(C(=O)CC2(O)C(=O)N(Cc3ccccc3Cl)c3ccccc32)o1 (configuration not stated) | -30.6* | 0.0 | -1.4 | 10.9 | 0.3
CCOC(=O)C1=C(CN2CCN(c3cccc(Cl)c3)CC2)NC(=O)NC1c1ccc(Cl)cc1 (configuration not stated) | -9.9 | 6.4 | -0.1 | 3.5 | 0.5
COC(=O)C(CC(C)C)Oc1ccc2c(C)cc(=O)oc2c1 (configuration not stated) | 2.8 | 36.4* | 9.6 | -2.5 | -0.6
CCOc1ccc(Nc2nc(Nc3ccc(OCC)cc3)nc(N3CCOCC3)n2)cc1 | -5.6 | 34.5* | 0.6 | -1.9 | -0.5
CC(C)N(CCC(=O)c1ccc2ccccc2c1)Cc1ccccc1 | -31.5* | -18.5 | 1.0 | -6.9 | 13.7
COc1cc(NC(=O)c2ccccc2)c(OC)cc1NC(=O)CN1C(=O)NC2(CCCCC2C)C1=O (configuration not stated) | 10.4 | -2.6 | 0.4 | -2.7 | 0.5
COc1ccc(/C=C/C(=O)C23CC4CC(CC(C4)C2)C3)cc1CN1CCOCC1 | 7.6 | 2.7 | -3.2 | 7.7 | -0.5
CCOc1ccc(OCC)c(NC(=O)c2ccc(-c3ccccc3)s2)c1 | -85.0* | 0.7 | 3.6 | -5.2 | 1.4
Cc1c(Cl)cccc1NC(=O)c1ccc(NC(=O)N2CCSc3ncccc32)cc1 | -6.3 | 3.1 | 1.8 | -2.2 | -0.6
CCOC(=O)c1cc(-c2ccc(F)cc2)n(CCC(=O)Nc2cc(OC)cc(OC)c2)c1C | -6.6 | 2.3 | 7.8 | -4.8 | 1.7
O=C(Nc1nc(-c2ccc(Br)cc2)cs1)c1cccnc1 | -1.5 | -9.8 | 3.3 | 4.0 | 0.4
COC(=O)c1scc(S(=O)(=O)C(C)(C)C)c1N | -36.8* | 2.1 | 3.8 | -1.1 | -0.1
O=c1[nH]c(C2CCN(S(=O)(=O)c3ccc(S(=O)(=O)NC4CC4)cc3)CC2)nc2c1nnn2Cc1cccc(F)c1 | 6.6 | -4.9 | 4.7 | 7.2 | 0.8
Cc1ccccc1NC(=O)c1cccc(S(=O)(=O)Nc2cccc(C(=O)O)c2)c1 | -31.1* | -4.2 | -2.9 | 1.7 | 0.4
NS(=O)(=O)c1ccc(CCNc2nccn(-c3cccc(C(F)(F)F)c3)c2=O)cc1 | -32.0* | -1.6 | 2.8 | -4.8 | -0.5
Cc1cc(C)cc(NC(=O)Cn2cc(C(=O)c3ccccc3)c(=O)c3ccc(C)nc32)c1 | 1.6 | 6.4 | -0.3 | 5.3 | 0.3
COc1ccc(NC(=O)CCn2c(-c3ccc(F)cc3)cc(C(C)=O)c2C)c(OC)c1 | 6.8 | -1.4 | 3.4 | -7.4 | -0.4
CC(=O)N1CCCc2cc(S(=O)(=O)N3CCC(C(=O)Nc4cccc(Cl)c4C)CC3)ccc21 | -11.8 | -4.2 | -0.5 | -5.5 | -0.6
N=C1c2ccccc2CN1c1ccc(N2CCOCC2)c(S(=O)(=O)Nc2ccc(Cl)cc2)c1 | -7.4 | -1.2 | 83.3* | -2.6 | -1.0
C=CCN1C(=O)/C(=C/C=C2/N(CC)c3ccc(S(=O)(=O)N(C)C)cc3N2CC)SC1=S | 7.8 | 8.5 | 117.8* | -3.2 | 44.6*
O=C1NCCNC1(c1c[nH]c2ccccc12)C(F)(F)F (configuration not stated) | 9.3 | 4.4 | 4.0 | 1.8 | 0.0
CC(C)NC(=O)Cn1c(SCC(=O)N2CCc3ccccc3C2)nc2ccccc21 | 11.9 | -11.5 | 1.8 | 0.5 | -0.3
SMILES | D1 antagonist | TRHR PAM | D1 agonist | D1 PAM | TRHR ag
O=C(Nc1ccc(Cl)cc1)c1ccc(OCC2CCCO2)cc1 (configuration not stated) | -65.8* | 16.2 | 3.6 | -3.9 | 0.5
CCN(CC)c1ccc(S(=O)(=O)N2CCOCC2)cc1NC(=O)CN1C(=O)NC2(CCCC2)C1=O | -10.2 | -9.4 | 0.8 | -6.2 | -0.1
Cc1ccc(/C=C/c2onc(C)c2S(=O)(=O)N2CCC(C(=O)Nc3ccc(OC(F)(F)F)cc3)CC2)cc1 | -67.5* | 5.6 | 1.9 | -3.9 | 0.8
CC1CC(C)(C)NC(=S)N1CCCC(=O)Nc1ccc(F)c(F)c1 (configuration not stated) | -3.6 | 1.0 | 3.1 | 1.1 | -0.1
CCN1C(=O)N(C(C)=O)C2C1N(C(C)=O)C(=O)N2C(C)=O (configuration not stated) | -15.3 | 12.7 | 0.9 | -5.6 | 0.1
COc1ccc(S(=O)(=O)N(CCc2ccccc2)CC(=O)Nc2cc(C)ccc2C)cc1 | 21.3 | -4.3 | 17.5 | -0.9 | 2.2
CSC1=NC2(CC(c3ccccc3)Oc3cc(O)ccc32)CC(C)(C)N1 (configuration not stated) | 30.3 | 2.7 | 166.7* | 8.2 | 0.3
COc1ccc(C(=O)N2CCN(C3CCC(c4ccccc4)CC3)CC2)cc1OC (configuration not stated) | -36.9* | -2.4 | -1.5 | -11.8 | -0.3
O=C(NNC(=O)c1ccccc1[N+](=O)[O-])c1ccc(NC(=O)c2ccccc2)cc1 | -37.8* | -1.9 | 3.7 | -20.7 | 5.6
COc1ccc(C2CC(c3ccccc3)=NN2C(=O)COC(=O)C2CC2)cc1 (configuration not stated) | -6.0 | 1.8 | 11.6 | -1.4 | 0.8
Cc1ccc(NC(=O)c2sc3nc[nH]c(=O)c3c2C)cc1Cl | 0.8 | 10.6 | 1.2 | -1.4 | 0.6
CCCn1c(N)c(N(CCOC)C(=O)c2ccccc2)c(=O)[nH]c1=O | -35.8* | 0.1 | 4.5 | 0.5 | 3.0
COC(=O)c1ccc(Oc2nc3c(c(=O)n(C)c(=O)n3C)n2C(C)C)cc1 | 0.3 | -6.0 | -1.2 | 1.6 | -0.8
Cc1cc(=O)oc2cc(NC(=O)c3ccc(OC(F)F)cc3)ccc12 | -9.4 | 11.2 | 1.0 | 0.0 | 0.4
CCCCCCCCCCOC(=O)Cn1c(COc2ccc(Cl)cc2)[n+](C)c2ccccc21 | -41.8* | -3.4 | 136.7* | -11.6 | 0.4
COc1ccccc1NC(=O)c1cc2ccc3cccnc3c2[nH]1 | -2.7 | 23.4 | 2.6 | -0.8 | -0.2
O=C(Cc1ccccc1)N1CCN=C1SCc1cccc([N+](=O)[O-])c1 | -23.0 | 31.3* | -0.1 | -4.3 | -0.3
OCCCN=c1cc(-c2ccccc2)oc2ccc(Cl)cc12 | -26.7 | 1.5 | 0.6 | -6.7 | -0.5
O=C(NC(=S)Nc1ccccn1)c1ccc(-c2ccccc2)cc1 | -32.2* | 1.2 | 5.9 | -8.7 | 0.2
O=C(COC(=O)Cc1ccc(F)cc1)NCc1ccco1 | -1.4 | -3.6 | 1.0 | -1.0 | -0.1
Cc1c(C(=O)Nc2nccs2)oc2c(Cl)cccc12 | -16.1 | -9.8 | 1.4 | -2.2 | -0.5
CC(C)C[C@@H](CN=[N+]=[N-])N1CCN(C)CCC1=O | -3.2 | 30.7* | 1.5 | 1.7 | 0.1
CCOC(=O)C1CCN(S(=O)(=O)c2ccc(C)c(C)c2)CC1 | -5.3 | 32.1* | 1.0 | 1.6 | -0.1
O=c1[nH]c(Nc2ccccc2)cc2ccccc12 | 33.5 | -9.8 | 37.8* | -1.0 | 0.1
COc1ccc2nc(NC(=O)c3cc(=O)c4ccccc4o3)sc2c1 | 8.1 | 39.8* | 1.3 | 4.3 | 0.3
